This is one part of a sample in which hits are shown more often than they occur.
IDH1 mut inh = blocks human IDH1 R132H reductase activity | diaphorase/resazurin fluorescence, 60 min | inhibition, % at 10 µM | 0.18% of 70,000 active; in the data active = inhibition above about 34%
Of the large screens only hits and unclear results are named; the others gave an inactive call.

N#CC(C#N)=Cc1cc(O)c(O)c(O)c1	IDH1 mut inh 33
Oc1cc2c(cc1O)C1c3ccccc3CNC1CC2 (stereo not drawn)	none
N#CC(C#N)=Cc1ccc(O)cc1	none

High-throughput results from PubChem.
